Among the data in PubChem BioAssay (NCI) are growth values, retold here.

The panel holds about 83,000 compounds, 20% with a hit somewhere; the sample as a whole holds those more often.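 Single-concentration screen, 48 h exposure, 96-well plates. Endpoint: percent growth. Below 10 = active.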 Unmarked numbers belong to inactive results. Active and inactive are the calls of the source.

For the test, the system named is MDA-MB-468 breast. As to the kind of experiment: NCI-60 one-dose screen, 48 h (100 = growth as untreated, 0 = no growth, -100 = all killed). The following applies: 10 µM unless noted.
On to `COc1ccc(-c2nc3ccccn3c2-c2nc3ccc(Cl)cc3[nH]2)cc1`, for which the growth is 77.7%.
The value for `COc1ccc(/C=C/c2nc(Nc3cccc(NC(C)=O)c3)c3ccccc3n2)cc1` was 67.1%; that for `C/C1=C\CC[C@@]2(C)O[C@H]2[C@H]2OC(=O)C(CN3CCN(CC4C(=O)O[C@H]5[C@H]4CC/C(C)=C/CC[C@@]4(C)O[C@@H]54)CC3)[C@@H]2CC1` (some centres not stated) was 46.1%; that for `CCc1ccc(C2=C(O)C(=O)C(c3ccc(CC)cc3)=C(O)C2=O)cc1` was -2.72% (active).
The value for `O=C(CSc1nc2ccccc2[nH]1)c1ccc(N2CCOCC2)cc1` was 87.6%; that for `Cc1cc(C)nc(SCC(=O)Nc2cccc(N=Cc3ccccc3O)c2)n1` was 87.8%.
The value for `Cc1ccc2c(c1)Sc1c(ccc3ccccc13)N2` was 86.6%; that for `COc1ccc(/C=c2\sc3n(c2=O)C(c2cc(OC)c(OC)c(OC)c2)C=C(c2ccc(OC)c(OC)c2)N=3)cc1OC` (configuration not stated) was 105%; that for `NC(=S)Nc1ccc2c(c1)Cc1ccccc1-2` was 69.4%.
Consider `CS(=O)(=O)Nc1cc(-c2ccc3ncnc(Nc4cccc(Cl)c4)c3c2)cnc1Cl`, for which the growth is -55.7% (active).
For the compound `CC(C)(C)n1cc(-c2ccnc(NCCCNS(=O)(=O)c3cccc(F)c3)c2)c(-c2cccc(O)c2)n1`, the growth is 25.9%.
To `Cc1cc2c(C(C)C)c(O)c(O)c(C=NCc3ccoc3)c2c(O)c1-c1c(C)cc2c(C(C)C)c(O)c(O)c(C=NCc3ccco3)c2c1O` belongs 61%; to `Cc1ccc(NC(=O)Nc2c(Cl)cccc2Cl)cn1`, 72.8%; to `CC(Nc1ncnc2ccc(-c3cnc4cnccn34)cc12)c1ccccc1` (configuration not stated), -21% (active).
As to `Cn1cc(-c2nn3c(=O)cc(-c4ccccc4)nc3s2)c2cc(F)ccc21`, the growth is 38.9%.
The value for `Cc1c2c[n+](C(C)C)ccc2c(C)c2c1[nH]c1ccccc12` was -37% (active); that for `COc1cc(/C=C\c2cc(OC)c(OC)c(OC)c2)cc(NS(=O)(=O)c2ccc(Cl)cc2)c1OC` was 19.1%.
The value for `COc1cccc2c1C(=O)c1c(O)c3c(c(O)c1C2=O)C[C@@](O)(C(C)=O)C[C@@H]3O[C@H]1C[C@H](N)[C@H](O)[C@H](C)O1` was -72.5% (active).
For the compound `CC1=C(C(=O)n2c3ccccc3c3ccccc32)C(c2cccc([N+](=O)[O-])c2)C(C(=O)n2c3ccccc3c3ccccc32)=C(C)N1`, the growth was 118%.
To `Clc1ccc2c(NCCCN3CCN(c4nc(-n5ccnc5)nc5ccccc45)CC3)ccnc2c1` belongs 106%; to `N#Cc1c(O)c2c(c(O)c1C#N)C(=O)c1ccccc1C2=O`, 7.71% (active); to `Cc1[nH]c(C(=O)Nc2ccccc2OCc2cccc(C(=O)NC3CCNC3)c2)c(Cl)c1Cl` (configuration not stated), 22%.
The value for `Cc1ccc(NC(=S)N/C=C(\c2ccccc2)S(=O)Cc2ccccc2)c(C)c1` (configuration not stated) was 100%.
The value for `CCCCC(=O)Nc1nc2ccc(SCCC)cc2s1` was 20%.
As to `Nc1ncnc2nc(Br)[nH]c12`, the growth is 102%.
To `N#C/C(=C1\SC(=O)CN1c1ccccc1)c1nc2ccccc2s1` belongs 115%; to `O=[N+]([O-])c1ccc2c(c1)Cc1cc(F)ccc1-2`, 53.9%; to `c1ccc(-c2nn[nH]n2)c(-c2ccc(CN3CCN(c4nsc5ccccc45)CC3)cc2)c1`, 75.8%.
For `COc1ccccc1/C=N\NC(=S)Nc1ccc(F)cc1`, the growth is 72.9%.
For the compound `COc1cc(/C=C/c2cc(/C=C/c3ccc(O)c(OC)c3)n(C(=O)Nc3ccccc3Cl)n2)ccc1O`, the growth is -24.2% (active).
The value for `CSc1nc(O)c(-c2ccccc2)c(=O)[nH]1` was 99.1%; that for `COc1ccc2c(c1)C(C)Cc1c(Cl)ncnc1N2C` (configuration not stated) was -47.7% (active); that for `C=CC1(C)C(O[Si](C)(C)C(C)(C)C)CC2C3OC(=O)NC31c1cccc3c1[C@H](C(=O)N3C)C2(C)C` (some centres not stated) was 31.3%.
To `Cc1cccc(C(=O)O)n1` belongs 111%; to `C#CC[C@@H]1C[C@]2(C)[C@H]3CC[C@@H]4[C@H]5[C@H](C(=C)C)CC[C@]5(C(=O)O)CC[C@@]4(C)[C@]3(C)CC[C@H]2C(C)(C)[C@H]1O`, -2.92% (active).
To `c1csc(-c2cc(-c3cc(-c4cccs4)[nH]n3)n[nH]2)c1` belongs 77.3%; to `COc1cc(/C=C/C(=O)Nc2ccc3c(c2)/C(=C\c2cccn2C)C(=O)N3)cc(OC)c1OC`, 47.4%.
